Laboratory results as given in PubChem BioAssay AID1159580 (chemical genetic matrix, 2015).
Screen size: about 5,500 compounds; about 2,000 (36%) were called active. Another 18% or so got no clear call; they are omitted. Cut-off read from the data, not from the text of the source: active = normalized growth mostly below about 0.91 (no sharp cut-off); inconclusive = no clear call, values can overlap the other calls; inactive = mostly above about 0.92. This is one part of the list.

Assay: chemical genetic growth profiling, strain panel (AID 1159580);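 note: tested at 20 µM; growth read once vehicle control cultures reached saturation at 30 °C; 1 = growth at the plate median or of vehicle wells; lower values mean less growth of the strain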
Details: growth OD

Measured: normalized growth

CC(C)CC(NC(=O)OCC1c2ccccc2-c2ccccc21)C(=O)O (stereo unspecified)
inactive: S. cerevisiae deletion strains, locus YAL013W, strain DEP1, active compounds read low 1.01 | S. cerevisiae deletion strains, locus YBR021W, strain FUR4, active compounds read low 0.994 | S. cerevisiae deletion strains, locus YBR229C, strain ROT2, active compounds read low 0.997 | S. cerevisiae deletion strains, locus YCL029C, strain bik1, active compounds read low 1.03 | S. cerevisiae deletion strains, locus YDL035C, strain GPR1, active compounds read low 0.998 | S. cerevisiae deletion strains, locus YDL074C, strain BRE1, active compounds read low 1 | S. cerevisiae deletion strains, locus YDL101C, strain DUN1, active compounds read low 1.02 | S. cerevisiae deletion strains, locus YDL134C, strain PPH21, active compounds read low 0.986 | S. cerevisiae deletion strains, locus YDL185W, strain tfp1, active compounds read low 0.998 | S. cerevisiae deletion strains, locus YDL192W, strain arf1, active compounds read low 1.01 | S. cerevisiae deletion strains, locus YDR101C, strain arx1, active compounds read low 1.01 | S. cerevisiae deletion strains, locus YDR150W, strain NUM1, active compounds read low 0.995 | S. cerevisiae deletion strains, locus YDR162C, strain NBP2, active compounds read low 1.01 | S. cerevisiae deletion strains, locus YDR318W, strain mcm21, active compounds read low 1.02 | S. cerevisiae deletion strains, locus YDR388W, active compounds read low 1.01 | S. cerevisiae deletion strains, locus YDR502C, strain sam2, active compounds read low 1.02 | S. cerevisiae deletion strains, locus YEL061C, strain CIN8, active compounds read low 0.997 | S. cerevisiae deletion strains, locus YER110C, active compounds read low 1.02 | S. cerevisiae deletion strains, locus YER155C, strain BEM2, active compounds read low 1 | S. cerevisiae deletion strains, locus YER167W, strain BCK2, active compounds read low 0.995 | S. cerevisiae deletion strains, locus YGL078C, strain dbp3, active compounds read low 1 | S. cerevisiae deletion strains, locus YGL086W, strain mad1, active compounds read low 0.981 | S. cerevisiae deletion strains, locus YGL248W, strain PDE1, active compounds read low 1 | S. cerevisiae deletion strains, locus YGR078C, strain PAC10, active compounds read low 1.02 | S. cerevisiae deletion strains, locus YGR135W, strain pre9, active compounds read low 1.02 | S. cerevisiae deletion strains, locus YGR229C, strain SMI1, active compounds read low 0.982 | S. cerevisiae deletion strains, locus YGR252W, strain gcn5, active compounds read low 0.916 | S. cerevisiae deletion strains, locus YHR030C, strain SLT2, active compounds read low 1.01 | S. cerevisiae deletion strains, locus YHR079C, strain IRE1 (second series), active compounds read low 1.01 | S. cerevisiae deletion strains, locus YHR094C, strain hxt1, active compounds read low 0.997 | S. cerevisiae deletion strains, locus YHR129C, strain ARP1, active compounds read low 1.01 | S. cerevisiae deletion strains, locus YHR200W, strain rpn10, active compounds read low 1.01 | S. cerevisiae deletion strains, locus YIL066C, strain RNR3, active compounds read low 1.02 | S. cerevisiae deletion strains, locus YIL073C, strain SPO22, active compounds read low 1.03 | S. cerevisiae deletion strains, locus YIL125W, strain kgd1, active compounds read low 0.992 | S. cerevisiae deletion strains, locus YIR030C, strain dcg1, active compounds read low 1 | S. cerevisiae deletion strains, locus YJL095W, strain BCK1, active compounds read low 1.07 | S. cerevisiae deletion strains, locus YJL134W, strain LCB3, active compounds read low 1 | S. cerevisiae deletion strains, locus YJL168C, strain set2, active compounds read low 1.01 | S. cerevisiae deletion strains, locus YJL187C, strain SWE1 (second series), active compounds read low 1.02 | S. cerevisiae deletion strains, locus YJR043C, strain POL32, active compounds read low 1.02 | S. cerevisiae deletion strains, locus YJR075W, strain HOC1, active compounds read low 0.997 | S. cerevisiae deletion strains, locus YKL009W, strain mrt4, active compounds read low 0.969 | S. cerevisiae deletion strains, locus YKL068W, active compounds read low 0.997 | S. cerevisiae deletion strains, locus YKL085W, strain MDH1 (second series), active compounds read low 1 | S. cerevisiae deletion strains, locus YKL085W, strain MDH1, active compounds read low 1 | S. cerevisiae deletion strains, locus YKL190W, strain CNB1, active compounds read low 0.985 | S. cerevisiae deletion strains, locus YKR001C, strain vps1, active compounds read low 1.06 | S. cerevisiae deletion strains, locus YLR039C, strain RIC1, active compounds read low 1.05 | S. cerevisiae deletion strains, locus YLR058C, strain SHM2, active compounds read low 0.997 | S. cerevisiae deletion strains, locus YLR102C, strain apc9, active compounds read low 1.01 | S. cerevisiae deletion strains, locus YLR262C, strain YPT6, active compounds read low 1.11 | S. cerevisiae deletion strains, locus YLR268W, strain sec22, active compounds read low 1.06 | S. cerevisiae deletion strains, locus YLR330W, strain CHS5, active compounds read low 0.984 | S. cerevisiae deletion strains, locus YLR342W, strain FKS1 (second series), active compounds read low 0.985 | S. cerevisiae deletion strains, locus YLR371W, strain rom2, active compounds read low 1.01 | S. cerevisiae deletion strains, locus YLR418C, strain cdc73, active compounds read low 1 | S. cerevisiae deletion strains, locus YML016C, strain PPZ1, active compounds read low 0.995 | S. cerevisiae deletion strains, locus YML032C, strain rad52, active compounds read low 1.01 | S. cerevisiae deletion strains, locus YML124C, strain tub3, active compounds read low 1 | S. cerevisiae deletion strains, locus YMR078C, strain ctf18, active compounds read low 1.01 | S. cerevisiae deletion strains, locus YMR223W, strain ubp8, active compounds read low 0.982 | S. cerevisiae deletion strains, locus YMR263W, strain SAP30, active compounds read low 1.01 | S. cerevisiae deletion strains, locus YMR307W, strain GAS1, active compounds read low 0.985 | S. cerevisiae deletion strains, locus YNL067W, strain RPL9B, active compounds read low 1.03 | S. cerevisiae deletion strains, locus YNL128W, strain TEP1, active compounds read low 1.02 | S. cerevisiae deletion strains, locus YNL153C, strain GIM3, active compounds read low 1.02 | S. cerevisiae deletion strains, locus YNL233W, strain BNI4, active compounds read low 1.01 | S. cerevisiae deletion strains, locus YNL250W, strain rad50, active compounds read low 0.996 | S. cerevisiae deletion strains, locus YNL271C, strain bni1, active compounds read low 1 | S. cerevisiae deletion strains, locus YNL298W, strain CLA4, active compounds read low 0.994 | S. cerevisiae deletion strains, locus YNL307C, strain MCK1, active compounds read low 1.02 | S. cerevisiae deletion strains, locus YNL322C, strain KRE1, active compounds read low 1 | S. cerevisiae deletion strains, locus YNR052C, strain pop2, active compounds read low 1.01 | S. cerevisiae deletion strains, locus YOL006C, strain TOP1, active compounds read low 1.1 | S. cerevisiae deletion strains, locus YOL012C, strain htz1 1.27 | S. cerevisiae deletion strains, locus YOL147C, strain pex11, active compounds read low 1.01 | S. cerevisiae deletion strains, locus YOR061W, strain CKA2, active compounds read low 0.991 | S. cerevisiae deletion strains, locus YOR069W, strain VPS5, active compounds read low 1 | S. cerevisiae deletion strains, locus YOR136W, strain idh2, active compounds read low 0.99 | S. cerevisiae deletion strains, locus YOR144C, strain elg1, active compounds read low 1 | S. cerevisiae deletion strains, locus YOR184W, strain ser1, active compounds read low 1.05 | S. cerevisiae deletion strains, locus YOR316C, strain cot1, active compounds read low 1.01 | S. cerevisiae deletion strains, locus YPL055C, strain LGE1, active compounds read low 0.963 | S. cerevisiae deletion strains, locus YPL241C, strain CIN2, active compounds read low 0.993 | S. cerevisiae deletion strains, locus YPR119W, strain clb2, active compounds read low 1 | S. cerevisiae deletion strains, locus YPR141C, strain kar3, active compounds read low 0.999 | S. cerevisiae deletion strains, locus YPR163C, strain tif3, active compounds read low 1.02 | S. cerevisiae deletion strains, locus YPR167C, strain met16, active compounds read low 1.01 | S. cerevisiae deletion strains, strain wtn01, active compounds read low 1.04 | S. cerevisiae strains, strain wild type, active compounds read low 1
